Experimental data reported in PubChem BioAssay (NCI).
Compounds without any hit were thinned out: in the full panel of roughly 79,000, 15% have a hit. Activity calls are given as the source filed them. Rule as the data show it: active = growth inhibition above about 70%; inactive = the rest.

Experiments:
[1] = NCI Yeast Anticancer Drug Screen. Data for the mec2-1 strain (AID 157); conditions: S. cerevisiae mec2-1 strain, active compounds read high
Summary of the method: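 Compounds were applied to mec2-1 yeast cells. Their growth was then compared with that of vehicle-treated cultures to give growth inhibition.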

[2] = NCI Yeast Anticancer Drug Screen. Data for the rad14 strain (AID 159);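 also: 0% = growth of vehicle-treated control cultures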; conditions: S. cerevisiae rad14 strain growth inhibition, active compounds read high
Summary of the method: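 Growth inhibition vs vehicle controls; genetically altered yeast strain (DNA damage repair defect) treated with test compounds.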

[3] = NCI Yeast Anticancer Drug Screen. Data for the sgs1 mgt1 strain (AID 161);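 also: 0% = growth of cultures given vehicle only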; conditions: S. cerevisiae sgs1 mgt1 strain, active compounds read high
Summary of the method: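 This yeast growth screen uses a strain with defined DNA-repair lesions; compound-treated growth is compared with vehicle-treated growth.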

[4] = NCI Yeast Anticancer Drug Screen. Data for the CLN2oe strain (AID 163);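 also: 0% = growth of vehicle-only control cultures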; conditions: S. cerevisiae CLN2oe strain, active compounds read high
Summary of the method: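 Cells of an engineered yeast line with disturbed cell-cycle regulation are treated with compound. Inhibition of growth is then calculated relative to the vehicle-treated reference.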

[5] = NCI Yeast Anticancer Drug Screen. Data for the cln2 rad14 strain (AID 165);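 also: 0% = growth equal to vehicle treated cultures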; conditions: S. cerevisiae cln2 rad14 strain, active compounds read high
Summary of the method: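 Strain: cln2 rad14 yeast, altered in cell cycle control and DNA damage repair. Read-out: growth inhibition vs vehicle.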

[6] = NCI Yeast Anticancer Drug Screen. Data for the bub3 strain (AID 167); conditions: S. cerevisiae bub3 mutant strain, active compounds read high
Summary of the method: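 Readout: yeast growth inhibition, expressed relative to vehicle-only wells. The test organism is a mutant strain from a panel with lesions in DNA repair or checkpoint genes.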

[7] = NCI Yeast Anticancer Drug Screen. Data for the wt2 strain (AID 169);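 also: 0% = growth of vehicle-treated yeast cultures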; conditions: S. cerevisiae wt2 strain growth inhibition, active compounds read high
Summary of the method: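 Growth of compound-treated yeast is measured and expressed as inhibition relative to vehicle-only controls.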

[8] = NCI Yeast Anticancer Drug Screen. Data for the mlh1 strain (AID 171);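 also: 0% = growth of vehicle-treated control cultures of the same strain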; conditions: S. cerevisiae mlh1 strain growth inhibition, active compounds read high
Summary of the method: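 Test agents were incubated with yeast bearing a defined DNA damage repair or cell cycle control alteration; values are growth inhibition normalised to vehicle-treated cultures.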

[9] = NCI Yeast Anticancer Drug Screen. Data for the mlh1 rad18 strain (AID 175); conditions: S. cerevisiae mlh1 rad18 strain growth inhibition, active compounds read high
Summary of the method: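 A repair-deficient yeast strain is exposed to test compound, and growth is scored relative to vehicle-treated controls.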

[10] = NCI Yeast Anticancer Drug Screen. Data for the rad18 strain (AID 177); conditions: S. cerevisiae rad18 mutant growth inhibition, active compounds read high
Summary of the method: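 DNA-repair-defective yeast; compound treatment; growth inhibition scored against vehicle.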

[11] = NCI Yeast Anticancer Drug Screen. Data for the rad52 strain (AID 147);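 also: 0% = growth of vehicle-treated control cultures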; conditions: S. cerevisiae rad52 mutant growth inhibition, active compounds read high
Summary of the method: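 Growth of repair-deficient yeast cells was compared between compound-treated and vehicle-treated cultures to give percent inhibition.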

[12] = NCI Yeast Anticancer Drug Screen. Data for the wt1 strain (AID 149);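 also: 0% = growth of vehicle-treated wt1 cultures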; conditions: S. cerevisiae wt1 strain (SPY 50644) growth inhibition, active compounds read high
Summary of the method: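 Growth inhibition read against vehicle controls after compound exposure of the wt1 yeast strain.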

[13] = NCI Yeast Anticancer Drug Screen. Data for the rad50EPP+ strain (AID 151);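 also: 0% = growth of vehicle-treated control cultures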; conditions: S. cerevisiae rad50 mutant strain, active compounds read high
Summary of the method: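 Measured: growth inhibition of rad50EPP+ yeast. Reference: vehicle-treated controls. Screen uses strains with defined genetic alterations in DNA damage repair or cell cycle control.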

[14] = NCI Yeast Anticancer Drug Screen. Data for the mgt1 strain (AID 153); conditions: S. cerevisiae mgt1 mutant growth inhibition, active compounds read high
Summary of the method: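 Compounds were applied to mgt1 mutant yeast, and growth was then compared against vehicle-treated control cultures to give percent inhibition.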

[15] = NCI Yeast Anticancer Drug Screen. Data for the rad50 strain (AID 155);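 also: 0% = growth of vehicle-only cultures of the same strain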; conditions: S. cerevisiae rad50 strain growth inhibition, active compounds read high
Summary of the method: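 Readout: growth inhibition relative to vehicle-treated cultures. Compound exposure was carried out in a genetically defined yeast strain deficient in DNA damage repair.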

[16] = NCI Yeast Anticancer Drug Screen. Data for the sgs1 strain (AID 173);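 also: 0% = growth of vehicle-only control cultures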; conditions: S. cerevisiae sgs1 mutant, active compounds read high
Summary of the method: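 Strain with an altered DNA repair or cell cycle pathway exposed to compound. Growth then measured. Value = inhibition versus vehicle control.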

[17] = at 5.0 µM (retest, dose inferred, filed as 0.5)
[18] = at 50.0 µM (retest, dose inferred, filed as 5.0)

Measured: growth inhibition

CCN(CC)CCN(C)CCc1ccc(Br)cc1
active: [1]; at 100.0 µM 78% | [2]; at 33.0 µM 87% | [2]; at 100.0 µM 97% | [4]; at 100.0 µM 89% | [6]; at 100.0 µM 84% | [7]; at 100.0 µM 94% | [8]; at 100.0 µM 94% | [10]; at 100.0 µM 91%
inactive: [1]; [17] 8% | [1]; at 11.0 µM 26% | [1]; at 33.0 µM 43% | [1]; [18] 26% | [1]; at 50.0 µM 33.6% | [2]; at 1.2 µM 15% | [2]; at 3.7 µM 36% | [2]; at 11.0 µM 57% | [3]; [17] 5% | [3]; [18] 41% | [3]; at 50.0 µM 68.4% | [4]; at 1.2 µM 11% | [4]; at 3.7 µM 15% | [4]; at 11.0 µM 35% | [4]; at 33.0 µM 64% | [5]; [17] 10% | [5]; [18] 52% | [5]; at 50.0 µM 53.4% | [6]; at 1.2 µM 10% | [6]; at 3.7 µM 16% | [6]; [17] 13% | [6]; at 11.0 µM 35% | [6]; at 33.0 µM 67% | [6]; [18] 21% | [6]; at 50.0 µM 53.5% | [7]; at 1.2 µM 6% | [7]; at 3.7 µM 11% | [7]; at 11.0 µM 33% | [7]; at 33.0 µM 68% | [8]; at 1.2 µM 7% | [8]; at 3.7 µM 13% | [8]; at 11.0 µM 31% | [8]; at 33.0 µM 60% | [9]; [17] -29% | [9]; [18] 25% | [9]; at 50.0 µM 68.3% | [10]; at 1.2 µM 11% | [10]; at 3.7 µM 32% | [10]; at 11.0 µM 54% | [10]; at 33.0 µM 66%

Cc1c2ccnc(C(=O)NCCN(C)C)c2cc2c3cc(O)ccc3n(C)c12
active: [11]; at 33.0 µM 88% | [11]; at 100.0 µM 92% | [15]; at 33.0 µM 88% | [15]; at 50.0 µM 92.1% | [15]; at 100.0 µM 92%
inactive: [11]; at 1.2 µM 2% | [11]; at 3.7 µM 23% | [11]; at 11.0 µM 69% | [12]; at 1.2 µM 2% | [12]; at 3.7 µM 5% | [12]; at 11.0 µM 10% | [12]; at 33.0 µM 20% | [12]; at 100.0 µM 29% | [13]; at 1.2 µM -2% | [13]; at 3.7 µM 4% | [13]; at 11.0 µM 22% | [13]; at 33.0 µM 44% | [13]; at 100.0 µM 56% | [14]; at 1.2 µM 0% | [14]; at 3.7 µM 2% | [14]; at 11.0 µM 8% | [14]; at 33.0 µM 10% | [14]; at 100.0 µM 30% | [15]; at 1.2 µM 1% | [15]; at 3.7 µM 20% | [15]; [17] 11% | [15]; at 11.0 µM 67% | [15]; [18] 59% | [1]; at 1.2 µM 1% | [1]; at 3.7 µM 6% | [1]; [17] -7% | [1]; at 11.0 µM 14% | [1]; at 33.0 µM 26% | [1]; [18] 7% | [1]; at 50.0 µM 23.8% | [1]; at 100.0 µM 39% | [2]; at 1.2 µM 1% | [2]; at 3.7 µM 3% | [2]; at 11.0 µM 9% | [2]; at 33.0 µM 21% | [2]; at 100.0 µM 37% | [3]; [17] -4% | [3]; [18] 8% | [3]; at 50.0 µM 13.3% | [4]; at 1.2 µM 0% | [4]; at 3.7 µM 1% | [4]; at 11.0 µM 0% | [4]; at 33.0 µM 9% | [4]; at 100.0 µM 19% | [5]; [17] 4% | [5]; [18] 33% | [5]; at 50.0 µM 44.5% | [6]; at 1.2 µM 1% | [6]; at 3.7 µM 1% | [6]; [17] 40% | [6]; at 11.0 µM 4% | [6]; at 33.0 µM 14% | [6]; [18] 42% | [6]; at 50.0 µM 8.05% | [6]; at 100.0 µM 23% | [7]; at 1.2 µM 1% | [7]; at 3.7 µM 2% | [7]; at 11.0 µM 7% | [7]; at 33.0 µM 20% | [7]; at 100.0 µM 30% | [8]; at 1.2 µM 4% | [8]; at 3.7 µM 4% | [8]; at 11.0 µM 10% | [8]; at 33.0 µM 21% | [8]; at 100.0 µM 32% | [16]; at 1.2 µM -2% | [16]; at 3.7 µM 2% | [16]; at 11.0 µM 4% | [16]; at 33.0 µM 17% | [16]; at 100.0 µM 32% | [9]; [17] 0% | [9]; [18] -1% | [9]; at 50.0 µM 46.4% | [10]; at 1.2 µM -5% | [10]; at 3.7 µM -4% | [10]; at 11.0 µM -1% | [10]; at 33.0 µM 3% | [10]; at 100.0 µM 15%

Cc1ccc2c3ccc4c(c3n(C)c2c1)C(=O)C=CC4=O
inactive: [11]; at 1.2 µM -55% | [11]; at 3.7 µM -66% | [11]; at 11.0 µM -53% | [11]; at 33.0 µM -37% | [11]; at 100.0 µM 22% | [12]; at 1.2 µM -22% | [12]; at 3.7 µM -16% | [12]; at 11.0 µM -18% | [12]; at 33.0 µM -1% | [12]; at 100.0 µM 33% | [13]; at 1.2 µM -3% | [13]; at 3.7 µM 24% | [13]; at 11.0 µM 31% | [14]; at 1.2 µM 20% | [14]; at 3.7 µM 11% | [14]; at 11.0 µM 22% | [14]; at 33.0 µM 40% | [15]; at 1.2 µM -4% | [15]; at 3.7 µM -5% | [15]; [17] 7% | [15]; at 11.0 µM 3% | [15]; at 33.0 µM 10% | [15]; [18] 49% | [15]; at 50.0 µM 57.8% | [15]; at 100.0 µM 53% | [1]; at 1.2 µM -22% | [1]; at 3.7 µM -11% | [1]; [17] 7% | [1]; at 11.0 µM -3% | [1]; at 33.0 µM 23% | [1]; [18] 42% | [1]; at 50.0 µM 51.5% | [1]; at 100.0 µM 66% | [2]; at 1.2 µM -9% | [2]; at 3.7 µM -12% | [2]; at 11.0 µM -9% | [2]; at 33.0 µM -6% | [2]; at 100.0 µM 59% | [3]; [17] 9% | [3]; [18] 58% | [3]; at 50.0 µM 67.2% | [4]; at 1.2 µM -5% | [4]; at 3.7 µM -4% | [4]; at 11.0 µM -3% | [4]; at 33.0 µM 9% | [4]; at 100.0 µM 27% | [5]; [17] 18% | [5]; [18] 50% | [5]; at 50.0 µM 33.7% | [6]; at 1.2 µM -14% | [6]; at 3.7 µM -1% | [6]; [17] 43% | [6]; at 11.0 µM -11% | [6]; at 33.0 µM 16% | [6]; at 50.0 µM 61.2% | [6]; at 100.0 µM 56% | [7]; at 1.2 µM -47% | [7]; at 3.7 µM -28% | [7]; at 11.0 µM -30% | [7]; at 33.0 µM -29% | [7]; at 100.0 µM 38% | [8]; at 1.2 µM -10% | [8]; at 3.7 µM -3% | [8]; at 11.0 µM 16% | [8]; at 33.0 µM 46% | [16]; at 1.2 µM -32% | [16]; at 3.7 µM -24% | [16]; at 11.0 µM -16% | [16]; at 33.0 µM 16% | [16]; at 100.0 µM 63% | [9]; [17] 21% | [9]; at 50.0 µM 68% | [10]; at 1.2 µM 4% | [10]; at 3.7 µM 14% | [10]; at 11.0 µM 15% | [10]; at 33.0 µM 39%
active: [13]; at 33.0 µM 76% | [13]; at 100.0 µM 91% | [14]; at 100.0 µM 78% | [6]; [18] 80% | [8]; at 100.0 µM 81% | [9]; [18] 77% | [10]; at 100.0 µM 82%
